# Measurements as given in PubChem BioAssay AID624288 (National Center for Advancing Translational Sciences (NCATS), 2012).
# In all, about 340,000 compounds went through this assay and about 1,400 (0.41%) were called active. Roughly 4% stayed inconclusive and do not appear here. Calls follow the shape of the full dose curve; cell line not stated here. Many of the other results were omitted from the sample, so actives are more common in it than they were.
# Experiment: qHTS for Antagonists of gsp, the Etiologic Mutation Responsible for Fibrous Dysplasia/McCune-Albright Syndrome: qHTS; also: nearly all actives have a fitted effect of over 65% in size
# Settings: gsp-mutant cells, cAMP HTRF, 30 min; series mostly up to 76.9 µM; activity change, negative = inhibition: at the top concentration
# Method in brief: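 HTRF cAMP read-out (cAMP-d2 plus anti-cAMP antibody-K in lysis buffer, 30 min RT). Before lysis, cells are exposed to compounds with […] for 30 min at 37C in DPBS containing Ca/Mg, BSA and Tween 20.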
# % is scaled to controls: 0 for no effect and ±100 for the full control effect; potency is read from the fitted curve at half-maximal effect.
Compound,"activity change, negative = inhibition",Potency
Cc1ccc(C)c(OCCC(=O)Nc2cccc(S(=O)(=O)N3CCCC3)c2)c1,-6.41% (inactive),
CC(C)=CCc1ccc(O)c(=O)cc1C(C)C,9.99% (inactive),
O=C(NN=Cc1ccc([N+](=O)[O-])cc1)C1CC1,5.89% (inactive),
CCCCN1CC(COCc2ccccc2)OCCS1(=O)=O (configuration not stated),12.5% (inactive),
COc1ccccc1NC(=O)N(O)C1(C#N)CCCCC1,10.5% (inactive),
NC(=O)c1ncn([C@@H]2O[C@H](CN=C3NS(=O)(=O)c4ccccc43)[C@@H](O)[C@H]2O)n1,10.3% (inactive),
O=C(Nc1cccc(Br)c1)c1ccc2snnc2c1,-23.6% (inactive),
Cc1nn2cc(-c3ccc(Cl)cc3)cnc2c1Br,,8.91 µM (active)
O=c1c(-c2ccc3c(c2)OCCO3)c(C(F)(F)F)oc2cc(O)cc(O)c12,,39.8 µM (active)
O=C1Nc2ccc(Br)cc2/C1=N/N=C/C1=C(N2CCOCC2)C(=C\c2ccccc2)/CC1,-18.1% (inactive),
O=C(O)c1ccccc1/C=N/Nc1ccc(S(=O)(=O)Nc2ccc(Cl)cc2)cc1[N+](=O)[O-],4.56% (inactive),
COc1ccc(/C=C/C(=O)c2ccc(NS(=O)(=O)c3ccc(C)cc3)cc2)cc1O,-4.56% (inactive),
COc1ccc(C2c3[nH]c4ccccc4c3CCN2CCCn2cccn2)cc1C (configuration not stated),15% (inactive),
COC(C[C@H](O)CC(=O)[C@@H](C)OCc1ccccc1)OC,4.83% (inactive),
CCc1ccc(NC(=O)Nc2ccncc2)cc1,13% (inactive),
Cc1cccc(CSc2nnc(Cn3c(=O)sc4ccccc43)n2C)c1,4.08% (inactive),

Compound,"activity change, negative = inhibition",Potency
O=C(NC(Nc1nc2ccc([N+](=O)[O-])cc2s1)(C(F)(F)F)C(F)(F)F)c1ccccc1,,3.98 µM (active)
Cc1ccc(NC(=O)Nc2cccnc2)cc1,6.02% (inactive),
COc1ccccc1CNC(=O)CCn1c(=O)sc2ccccc21,6.93% (inactive),
COc1ccc(S(=O)(=O)N(C)C[C@@H]2Oc3ccc(NC(=O)Nc4c(C)noc4C)cc3C(=O)N([C@H](C)CO)C[C@@H]2C)cc1,,7.94 µM (active)
CCCCC(=O)NC(c1ccc(OC)c(OC)c1)c1ccc2cccnc2c1O (configuration not stated),-9.19% (inactive),
CSc1ncccc1C(=O)Nc1nc2ccc(F)cc2s1,,39.8 µM (active)
O=C(CC(=O)c1cccnc1)c1ccccc1,3.04% (inactive),
O=C(c1cccc(F)c1)N1CCN(c2ccc([N+](=O)[O-])c(N3CCCCC3)c2)CC1,-11.9% (inactive),
CCCCN1CC(COc2ccccc2)Oc2cccc(F)c2S1(=O)=O (configuration not stated),-12.9% (inactive),
COc1ccc(N2CCN(C(=O)CNC(=O)c3ccc(Br)o3)CC2)cc1,5.12% (inactive),
O=C(NCCc1csc(-c2ccccc2)n1)c1ccccc1F,-20.8% (inactive),
Cc1c[n+]([O-])ccc1[N+](=O)[O-],-4.07% (inactive),
COC(C[C@@H](O)C[C@H](O)[C@H](C)OCc1ccccc1)OC,,50.1 µM (active)
O=C(NCC1(N2CCCCC2)CCCCC1)c1cccc(S(=O)(=O)Nc2ccccc2Cl)c1,-6.06% (inactive),
O=C(Nc1nnc(S(=O)(=O)N2CCCCCC2)s1)c1cccc(Br)c1,,28.2 µM (active)
Cc1ccc(Nc2c(O)nc[nH]c2=O)cc1C,-0.0318% (inactive),
